Screens from PubChem BioAssay.
A selection: hits, their analogues and other compounds. The true share with any hit is near 3.8%.
TGFb inhibitor: qHTS for Inhibitors of TGF-b; AID 588855, 2011; HepG2 CAGA-GFP TGF-b/SMAD3 reporter, GFP fluorescence, 18 h; TGF-beta stimulated, 500 pg/mL final; actives 1.2% (n = 410,000); Potency, µM (titrated, usually from 46.1 µM), most hits filed as inhibitors; further: nearly all actives have a fitted effect of over 65% in size
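Read-out: total well GFP (ex488/em500-530) summed from mean per-cell fluorescence. Cells: HEPG2 CAGA-GFP, 1% FBS DMEM, 18 h at 37 degrees C with 500 pg/mL final TGF-beta. Unstimulated wells served as the full-inhibition control; stimulated DMSO wells = 0%.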
ATXN2 expr inh: Primary qHTS for Inhibitors of ATXN expression; HEK-293 ATXN2-luciferase reporter, luminescence, 24 h; Potency, µM (series often up to 57 µM), actives largely listed as inhibitors; actives 0.72% (n = 360,000); AID 1745845, 2022; further: nearly all actives have a fitted effect of over 55% in size
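qHTS (up to 57 uM final) was run with 24 h compound exposure of reporter cells at 37 °C. Each well was multiplexed: SteadyGlo luminescence measured ATXN2-luciferase expression after a fluorogenic Gly-Phe-AFC viability readout (25 uM final).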
Nrf2 block: Nrf2 qHTS screen for inhibitors | AID 504444, 2011 | A549 ARE-Fluc reporter, luciferase luminescence, 18-24 h | actives 2.1% (n = 360,000) | Potency, µM (titrated, usually from 46 µM), most hits filed as inhibitors; further: nearly all actives have a fitted effect of over 60% in size
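Quantitative HTS in A549 cells stably bearing an antioxidant response element-firefly luciferase construct. Inhibition of Nrf2-driven transcription was scored by luminescence after 18-24 h of compound exposure at 37 °C.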
HepG2 tox: qHTS for Inhibitors of TGF-b: Cytotox Counterscreen; HepG2 CAGA-GFP viability, ATP luminescence, 18 h; Potency, µM (highest dose often 46.1 µM), hits mostly cytotoxic; actives 0.76% (n = 410,000); AID 588856, 2011
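CellTiter-Glo luminescence gave cytotoxicity after 18 hours at 37 degrees C. The cells were HepG2 CAGA-GFP in 1% FBS DMEM, stimulated with 500 pg/mL TGF-beta after compound addition. %Activity was normalised to no-cell wells (complete cell-killing) and DMSO (no toxicity), and curves were fitted and classified.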
ATXN viability: Viability Counterscreen for Primary qHTS for Inhibitors of ATXN expression. S2 cells (HEK-293 line with an ATXN2-luciferase reporter) viability, CellTiter-Fluor protease fluorescence, 24 h. AID 651635, 2014. Potency, µM (doses to about 56.7 µM), hits mostly cytotoxic. actives 0.49% (n = 400,000); further: nearly all actives have a fitted effect of over 40% in size
A549 tox: Nrf2 qHTS screen for inhibitors: counterscreen for cytotoxicity; A549 ARE-Fluc cells, CellTiter-Fluor viability, 18-24 h; Potency, µM (top dose mostly 46 µM), most hits filed as inhibitors; actives 0.16% (n = 390,000)
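A549 ARE_Fluc cells in 5% FBS OPTI-MEM were exposed to compounds in concentration-response for 18-24 h at 37 deg C. Viability was read by CellTiter-Fluor fluorescence (Ex 405/Em 525) after 30 min, before the luciferase read.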
Large screens that a line does not name were inactive. The call rests on the fitted dose curve; in most records, active means well fitted curve in the direction sought with a large enough effect; inconclusive means small, poorly fitted or top-dose-only effect, or another doubt; inactive means no such curve, though single readings can be large; an effect the other way counts as inactive or inconclusive.

N#CC1=C(SCC(=O)c2ccc(Br)cc2)NC2=C(C(=O)CCC2)C1c1ccco1 (centres undefined)	Nrf2 block 18.4µM, A549 tox inconclusive
COc1ccc(CC(N)c2csc(Nc3ccc(C(=O)c4ccccc4)cc3)n2)cc1 (centres undefined)	TGFb inhibitor inconclusive, ATXN2 expr inh 35.5µM, ATXN viability inconclusive (no result: Nrf2 block, A549 tox)
COc1ccc(CNC(=O)Cn2c(=O)c3cccn3c3ccccc32)cc1	Nrf2 block 11.6µM (no result: ATXN2 expr inh, ATXN viability)
Cc1ccc(/C=N/NC(=O)CSc2nc3ccccc3c(=O)n2-c2ccccc2)s1	none
O=C(C1CCCN(S(=O)(=O)c2cccnc2)C1)N1CCN(c2ccccn2)CC1 (centres undefined)	Nrf2 block inconclusive
CCOC(=O)c1ccc(NS(=O)(=O)c2ccc3[nH]c4c(c3c2)CCCCC4)cc1	TGFb inhibitor inconclusive, ATXN2 expr inh inconclusive, Nrf2 block inconclusive, HepG2 tox 25µM, ATXN viability inconclusive
O=C(CNC(=O)c1ccccc1)N/N=C/c1ccc([N+](=O)[O-])o1	TGFb inhibitor inconclusive, Nrf2 block inconclusive, ATXN viability inconclusive, A549 tox inconclusive (no result: ATXN2 expr inh)
Cc1nc(SCC(=O)N2CCCCCC2)c2c(=O)n(C)c(=O)n(CC(C)C)c2n1	TGFb inhibitor 16µM, Nrf2 block inconclusive (no result: ATXN2 expr inh)
N#CC(C#N)=C1C=CC=CN1/C(=C\c1ccccc1Cl)C(=O)c1ccccc1	TGFb inhibitor 3.2µM, ATXN2 expr inh 13µM, Nrf2 block inconclusive, HepG2 tox 7.1µM, ATXN viability inconclusive
C=CCN(C(=O)CCc1ccccc1OC)c1nc(-c2ccc(S(C)(=O)=O)cc2)cs1	Nrf2 block inconclusive, HepG2 tox 4.5µM
Cc1cccc(C(=O)N2N=C(c3ccc(NS(C)(=O)=O)cc3)CC2c2cccs2)c1 (centres undefined)	Nrf2 block 23µM
CC12CCC(C(=O)N3CCN(C(c4ccccc4)c4ccccc4)CC3)(OC1=O)C2(C)C (centres undefined)	Nrf2 block 23µM
CCC(=O)C1=C(c2cccc([N+](=O)[O-])c2)N(C(=O)CC)n2c(nnc2-c2ccccc2)S1	none (no result: ATXN2 expr inh, Nrf2 block, ATXN viability)
CCC1=Nc2cc(C(=O)NC3CCC(C)CC3)ccc2Sc2ccc(C)cc21 (centres undefined)	TGFb inhibitor inconclusive, Nrf2 block inconclusive, ATXN viability inconclusive
COc1ccc(C)cc1NC(=O)CSc1nnc(COc2ccc(Cl)cc2)n1Cc1ccco1	TGFb inhibitor inconclusive, ATXN2 expr inh inconclusive, Nrf2 block inconclusive, ATXN viability inconclusive
COC(=O)c1cc(NC(=O)CCc2c(C)nc3cc(-c4ccccc4)nn3c2C)cc(C(=O)OC)c1	TGFb inhibitor inconclusive
C/C(CCc1ccc2c(c1)OCO2)=N\N=C1\NC(=O)CC(C(=O)Nc2ccccc2F)S1 (centres undefined)	none
CCOc1ccc(C(=O)NCc2nc(-c3ccc(Cl)cc3)no2)cc1OCC	Nrf2 block inconclusive
Cn1cc(C2=C(c3c4n(c5ccccc35)CCC(CN)C4)C(=O)NC2=O)c2ccccc21 (centres undefined)	ATXN2 expr inh 24µM (no result: TGFb inhibitor, Nrf2 block, HepG2 tox, ATXN viability, A549 tox)
CCOC(=O)c1ccc(NC(=O)CN2c3ccccc3S(=O)(=O)c3ccccc32)cc1	TGFb inhibitor 11µM, ATXN2 expr inh inconclusive, ATXN viability inconclusive
C=C1CC2(CC(c3ccccc3)OC(c3ccccc3)C2)OC1=O (centres undefined)	TGFb inhibitor inconclusive, ATXN2 expr inh inconclusive, Nrf2 block inconclusive, HepG2 tox 11µM, A549 tox inconclusive (no result: ATXN viability)
Brc1ccc2nc(SCCOc3ccccc3)[nH]c2c1	TGFb inhibitor inconclusive
COc1ccc(/C=N/NC(=O)c2[nH]ncc2Br)c(OC)c1	Nrf2 block inconclusive
CCOc1cccc(C(=O)Nc2c(C(=O)c3ccc(OC)cc3)oc3ccccc23)c1	Nrf2 block inconclusive (no result: ATXN2 expr inh, ATXN viability)
Nc1nc(=O)n([C@@H]2O[C@H](CO)[C@@H](O)[C@@H]2F)cc1I	none (no result: TGFb inhibitor, Nrf2 block, HepG2 tox, A549 tox)
Cc1ccc(F)c(S(=O)(=O)NC(=O)C2(C)CCN2C(=O)c2ccc(C(F)(F)F)nc2C)c1 (centres undefined)	none (no result: Nrf2 block, A549 tox)
CCOC(=O)C1=C(O)/C(=C/c2ccc(-c3ccccc3C(=O)O)o2)SC1=Nc1ccc(C)cc1	none (no result: ATXN2 expr inh)
CCCCCn1c(NCc2ccc(OC)cc2)nc2ccccc21	TGFb inhibitor 13µM, ATXN2 expr inh inconclusive, Nrf2 block inconclusive, ATXN viability inconclusive, A549 tox inconclusive
COc1ccc2nc(C)cc(NCc3cccc(C(F)(F)F)c3)c2c1	TGFb inhibitor inconclusive, ATXN2 expr inh inconclusive, HepG2 tox 22µM
COc1ccc(NC(=S)Nc2ccc(Oc3ccccc3)cc2)cc1	Nrf2 block 23µM
Cc1cc(Nc2cc(Cl)ccc2C)n2nc(Cc3ccccc3)nc2n1	Nrf2 block inconclusive
O=C(CSc1ccc(Cl)cc1)c1ccco1	none
CC1(C)Cc2c(c(N3CCOCC3)nc3sc4c(NCc5ccco5)nnnc4c23)CS1	Nrf2 block inconclusive
COc1ccc(NC(=O)Cc2ccc(C)cc2)cc1S(=O)(=O)N1CCCCC1	ATXN viability inconclusive (no result: ATXN2 expr inh)
NNC(=O)c1cccc(S(=O)(=O)Nc2cccc(C(F)(F)F)c2)c1	none (no result: ATXN2 expr inh)
COc1ccc(Br)cc1CN(C)C(=O)C1=CC=CN2CCS(=O)(=O)N=C12	Nrf2 block 16µM
COc1ccc(Br)cc1/C(C)=N/NC1=NCCN1	TGFb inhibitor inconclusive, Nrf2 block 12µM
CCOC(=O)c1c2c(n(Cc3ccccc3)c1C)C(=O)C(=O)c1ccccc1-2	TGFb inhibitor inconclusive, ATXN2 expr inh 19µM, Nrf2 block inconclusive, ATXN viability 15µM, A549 tox inconclusive
COc1ccc(CC(=O)N2CCc3cc(OC)c(OC)cc3C2COc2cc(C)cc(C)c2)cc1OC (centres undefined)	TGFb inhibitor 14.1µM (no result: Nrf2 block)
Cc1ccc(S(=O)(=O)N2C[C@H]3C(=O)C[C@@H](c4ccc(Cl)cc4)N(S(=O)(=O)c4ccccc4C)[C@H]3C[C@H]2c2ccccc2)cc1	none (no result: Nrf2 block, A549 tox)
Cc1c(Cl)c(=O)n2c(=O)c(Cl)c(C)n12	none
CC(C)=CCc1cc(-c2oc3cc(O)cc(O)c3c(=O)c2O)ccc1O	TGFb inhibitor inconclusive
Cc1oc(-c2cccc(Br)c2)nc1Cn1c(SCc2cccc(F)c2)nc2cccnc21	TGFb inhibitor inconclusive, Nrf2 block 13µM (no result: ATXN2 expr inh, ATXN viability)
O=C1C(N2CCOCC2)=C(n2nnc3ccccc32)C(=O)c2ccccc21	TGFb inhibitor inconclusive, ATXN2 expr inh 22µM, Nrf2 block 23µM, HepG2 tox 14µM, ATXN viability 20µM, A549 tox 23µM
C1=CCOCc2cc(ccc2OCCN2CCCC2)Nc2nccc(n2)-c2cccc(c2)OCC1	ATXN2 expr inh 15µM (no result: TGFb inhibitor, Nrf2 block, HepG2 tox, ATXN viability, A549 tox)
CSc1cccc(NC(=O)C2CCCN(C(=O)c3cnn(-c4ccc(F)cc4)c3-n3cccc3)C2)c1 (centres undefined)	TGFb inhibitor 18µM (no result: ATXN2 expr inh, Nrf2 block, ATXN viability)
COc1ccc(C(C)NC(=O)CN(c2cc(OC)ccc2OC)S(=O)(=O)c2ccccc2)cc1 (centres undefined)	none
